# According to PubChem BioAssay (NCATS):
# Inconclusive results are not listed. Where a call stands in place of a potency, no number is given. Calls of active or inactive are those of the source. Calls follow the shape of the dose curve; as a rule, active = well fitted curve in the direction sought with a large enough effect; inconclusive = small, poorly fitted or top-dose-only effect, or another doubt; inactive = no such curve, though single readings can be large; an effect the other way counts as inactive or inconclusive.
# Target: Luciferin 4-monooxygenase (Photinus pyralis) (UniProt P08659)
# Experiment: Biochemical firefly luciferase enzyme assay for NPC (AID 624030)
# Settings: purified P. pyralis luciferase, luminescence, 5 min; series mostly up to 58.6 µM
# In short: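 Purified P. pyralis luciferase at 10 nM in 50 mM Tris Acetate (final), luminescence read within 5 minutes of enzyme addition to compounds. Activity normalised to PTC124 versus DMSO; concentration-response curves classed by r2, magnitude and activity.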
# Also: nearly all actives have a fitted effect of over 70% in size.
# Potency is read from the fitted curve at half-maximal effect.
# Sequence of Luciferin 4-monooxygenase (Photinus pyralis) (P08659 whole entry, looked up): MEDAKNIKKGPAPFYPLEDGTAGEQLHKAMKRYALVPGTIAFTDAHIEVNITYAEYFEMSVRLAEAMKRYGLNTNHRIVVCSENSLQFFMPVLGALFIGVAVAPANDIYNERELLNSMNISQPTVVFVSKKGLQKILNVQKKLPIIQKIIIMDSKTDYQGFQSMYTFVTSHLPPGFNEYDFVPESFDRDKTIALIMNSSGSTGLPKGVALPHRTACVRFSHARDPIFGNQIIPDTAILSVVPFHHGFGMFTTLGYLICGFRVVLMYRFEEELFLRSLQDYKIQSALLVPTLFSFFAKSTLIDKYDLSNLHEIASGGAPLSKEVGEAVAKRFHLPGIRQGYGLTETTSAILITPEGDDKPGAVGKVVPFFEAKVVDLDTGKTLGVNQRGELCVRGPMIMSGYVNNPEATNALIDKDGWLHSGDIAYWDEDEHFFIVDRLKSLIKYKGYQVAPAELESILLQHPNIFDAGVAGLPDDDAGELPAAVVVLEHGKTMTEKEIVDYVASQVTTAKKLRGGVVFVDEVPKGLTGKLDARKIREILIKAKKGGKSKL
row,SMILES,Potency
1,CCC(=O)NCCC1CCc2ccc3c(c21)CCO3 (stereo unspecified),inactive
2,Cc1ccccc1OCC(O)CNCCOc1ccc(C(N)=O)cc1 (stereo unspecified),inactive
3,CC(=O)Oc1cc(C)c(OC(C)=O)c2ccccc12,inactive
4,COCC(=O)Nc1cc(Sc2ccccc2)ccc1N=C(NC(=O)OC)NC(=O)OC,inactive
5,CCN(CC)Cc1cc(Nc2ccnc3cc(Cl)ccc23)ccc1O,inactive
6,O=C(Nc1ccc(Br)cc1)c1cc(Br)c(Br)s1,16.1 µM (active)
7,CCCCC(C)(O)C/C=C/[C@H]1[C@H](O)CC(=O)[C@@H]1CCCCCCC(=O)OC (stereo partly specified),inactive
8,Nc1c(N=Nc2ccc(-c3ccc(N=Nc4cc(S(=O)(=O)O)c5ccccc5c4N)cc3)cc2)cc(S(=O)(=O)O)c2ccccc12,32.2 µM (active)
9,Cc1c(C)c2c(c(C)c1O)CC[C@@](C)(CCC[C@H](C)CCC[C@H](C)CCCC(C)C)O2,inactive
10,CCCC(=O)O[C@]1(C(=O)CCl)[C@H](C)C[C@@H]2[C@H]3CCC4=CC(=O)C=C[C@]4(C)[C@@]3(F)C(=O)C[C@@]21C,inactive
11,CCOC(=O)C1=C(C)NC(C)=C(C(=O)OCC)C1c1ccccc1C=CC(=O)OC(C)(C)C,inactive
12,O=C(O)c1cc(O)c2c(c1)[O][Bi][O]2,inactive
13,OC[C@H]1O[C@@H](n2cnc3c2NC=NC[C@H]3O)C[C@@H]1O,inactive
14,CC(C)N=c1cc2n(-c3ccc(Cl)cc3)c3ccccc3nc-2cc1Nc1ccc(Cl)cc1,inactive
15,CCCCCCCCCCCCCCCCCCOP(=O)([O-])OC1CC[N+](C)(C)CC1,inactive
16,CN(C)CCCN1c2ccccc2C(C)(C)c2ccccc21,inactive
17,CC1=C(/C=C/C(C)=C/C=C/C(C)=C/C=C/C=C(C)/C=C/C=C(C)/C=C/C2=C(C)CCCC2(C)C)C(C)(C)CCC1,inactive
18,CCCCCCCCCCCCCC[n+]1ccc(C)cc1,inactive
19,Oc1cc(O)c2c(c1)OC(c1ccc(O)c(O)c1)C(O)C2 (stereo unspecified),inactive
20,CC1(C)S[C@@H]2[C@H](NC(=O)[C@@H](NC(=O)N3CCNC3=O)c3ccccc3)C(=O)N2[C@H]1C(=O)O,inactive
21,C=CCSSSCC=C,inactive
22,CN1C(=O)CN2CCc3ccccc3C2c2cc(Cl)ccc21 (stereo unspecified),inactive
23,C#C[C@]1(O)CC[C@H]2[C@@H]3CCC4=CCCC[C@@H]4[C@H]3C(=C)C[C@@]21CC,inactive
24,CO[C@H]1C[C@@H]2CC[C@@H](C)[C@@](O)(O2)C(=O)C(=O)N2CCCC[C@H]2C(=O)O[C@H]([C@H](C)C[C@@H]2CC[C@@H](OCCO)[C@H](OC)C2)CC(=O)[C@H](C)/C=C(\C)[C@@H](O)[C@@H](OC)C(=O)[C@H](C)C[C@H](C)/C=C/C=C/C=C/1C,inactive
25,O=C(Nc1cccc(C(F)(F)F)c1)c1cc(Br)cc(Br)c1O,7.21 µM (active)
26,CC[C@@]1(O)C(=O)OCc2c1cc1n(c2=O)Cc2cc3c([N+](=O)[O-])cccc3nc2-1,inactive
27,CCN(CC)CCOc1ccc(-c2nc3cc(Cl)ccc3s2)cc1,6.42 µM (active)
28,CO[C@H](C(=O)[C@@H](O)[C@@H](C)O)C1Cc2cc3cc(O[C@H]4C[C@@H](O[C@H]5C[C@@H](O)[C@H](O)[C@@H](C)O5)[C@@H](O)[C@@H](C)O4)c(C)c(O)c3c(O)c2C(=O)[C@H]1O[C@H]1C[C@@H](O[C@H]2C[C@@H](O[C@H]3C[C@](C)(O)[C@H](O)[C@@H](C)O3)[C@H](O)[C@@H](C)O2)[C@H](O)[C@@H](C)O1 (stereo partly specified),inactive
29,O=S(=O)(O)c1cc(O)c2c(N=Nc3ccc(Nc4ccccc4)c4c(S(=O)(=O)O)cccc34)cc(S(=O)(=O)O)cc2c1,32.2 µM (active)
30,O=C(COc1ccc(Cl)cc1)OCCNC12CC3CC(CC(C3)C1)C2,inactive

# Test system: not listed separately
# Experiment: S16 Schwann cell viability assay (CellTiter-Glo assay) (AID 624031)
# Settings: S16 rat Schwann cells viability, 24 h; series mostly up to 57.5 µM
# In short: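 Rat S16 Schwann cells without reporter constructs received compound or DMSO for 24 h at 37 °C under 5% CO2. Cellular ATP was then quantified by CellTiter-Glo luminescence, with vehicle wells defined as 0% activity and cell-free wells as reference.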
row,SMILES,Potency
1,CCC(=O)NCCC1CCc2ccc3c(c21)CCO3 (stereo unspecified),inactive
2,CCN(CC)Cc1cc(Nc2ccnc3cc(Cl)ccc23)ccc1O,inactive
3,CCCCC(C)(O)C/C=C/[C@H]1[C@H](O)CC(=O)[C@@H]1CCCCCCC(=O)OC (stereo partly specified),inactive
4,Nc1c(N=Nc2ccc(-c3ccc(N=Nc4cc(S(=O)(=O)O)c5ccccc5c4N)cc3)cc2)cc(S(=O)(=O)O)c2ccccc12,inactive
5,Cc1c(C)c2c(c(C)c1O)CC[C@@](C)(CCC[C@H](C)CCC[C@H](C)CCCC(C)C)O2,inactive
6,CCCC(=O)O[C@]1(C(=O)CCl)[C@H](C)C[C@@H]2[C@H]3CCC4=CC(=O)C=C[C@]4(C)[C@@]3(F)C(=O)C[C@@]21C,inactive
7,Clc1cc(Cl)c(OCC#CI)cc1Cl,25.6 µM (active)
8,O=C(O)c1cc(O)c2c(c1)[O][Bi][O]2,inactive
9,Nc1ncnc2c1ncn2[C@@H]1O[C@H](COP(=O)(O)OP(=O)(O)OP(=O)(O)O)[C@@H](O)[C@H]1O,inactive
10,CC(NNC(=O)c1ccccc1)c1ccccc1 (stereo unspecified),inactive
11,COC(C(=O)C(O)C(C)O)C1Cc2cc3cc(OC4CC(OC5CC(O)C(O)C(C)O5)C(O)C(C)O4)c(C)c(O)c3c(O)c2C(=O)C1OC1CC(OC2CC(OC3CC(C)(O)C(O)C(C)O3)C(O)C(C)O2)C(O)C(C)O1 (stereo unspecified),inactive
12,CC(C)N=c1cc2n(-c3ccc(Cl)cc3)c3ccccc3nc-2cc1Nc1ccc(Cl)cc1,inactive
13,CN(C)CCCN1c2ccccc2C(C)(C)c2ccccc21,28.7 µM (active)
14,CC1=C(/C=C/C(C)=C/C=C/C(C)=C/C=C/C=C(C)/C=C/C=C(C)/C=C/C2=C(C)CCCC2(C)C)C(C)(C)CCC1,inactive
15,Oc1cc(O)c2c(c1)OC(c1ccc(O)c(O)c1)C(O)C2 (stereo unspecified),inactive
16,CC(Cc1ccc(O)c(O)c1)C(C)Cc1ccc(O)c(O)c1 (stereo unspecified),inactive
17,CC1(C)S[C@@H]2[C@H](NC(=O)[C@@H](NC(=O)N3CCNC3=O)c3ccccc3)C(=O)N2[C@H]1C(=O)O,inactive
18,O=C(O)c1cc(=O)c2c3nc4ccccc4oc-3cc(=O)c2[nH]1,36.1 µM (active)
19,CN1C(=O)CN2CCc3ccccc3C2c2cc(Cl)ccc21 (stereo unspecified),inactive
20,CO[C@H](C(=O)[C@@H](O)[C@@H](C)O)C1Cc2cc3cc(O[C@H]4C[C@@H](O[C@H]5C[C@@H](O)[C@H](O)[C@@H](C)O5)[C@@H](O)[C@@H](C)O4)c(C)c(O)c3c(O)c2C(=O)[C@H]1O[C@H]1C[C@@H](O[C@H]2C[C@@H](O[C@H]3C[C@](C)(O)[C@H](O)[C@@H](C)O3)[C@H](O)[C@@H](C)O2)[C@H](O)[C@@H](C)O1 (stereo partly specified),inactive
21,O=C(COc1ccc(Cl)cc1)OCCNC12CC3CC(CC(C3)C1)C2,inactive
